Results filed as inconclusive are left out. Calls of active or inactive are those of the source. Calls come from the whole dose curve; as a rule, active = well fitted activation curve with a large enough effect in the signal ratio in the repeat runs (not every such curve was filed as active); inconclusive = weak or mixed curves, or effect the other way; inactive = no such curve, though single readings can be large or run the other way; the % refers to the signal ratio.

The target of this test is Peroxisome proliferator-activated receptor gamma (Homo sapiens) (UniProt P37231). Briefly: qHTS assay to identify small molecule agonists of the peroxisome proliferator-activated receptor gamma (PPARg) signaling pathway (AID 743094). The following applies: HEK293H PPARg-UAS-bla, beta-lactamase FRET ratio, 17 h; series mostly up to 57 µM. From the text: U.S. Tox21 Program National Center for Advancing Translational Sciences [NCATS] NIH Chemical Genomics Center [NCGC] U.S. Environmental Protection Agency [EPA] National Institutes of Environmental Health Sciences [NIEHS] National Toxicology Program [NTP] U.S. Food and Drug Administration [FDA] Tox21 Assay Overview: The peroxisome proliferator-activated receptors (PPARs) are lipid-activated transcription factors of the nuclear receptor superfamily with three distinct subtypes namely PPAR alpha, PPAR delta (also called PPAR beta) and PPAR gamma (PPARg). All these subtypes heterodimerize with Retinoid X receptor (RXR) and these heterodimers regulate transcription of various genes. PPAR-gamma receptor (glitazone receptor) is involved in the regulation of glucose and lipid metabolism. To identify the compounds that activate PPAR-gamma signaling, GeneBLAzer PPAR gamma UAS-bla HEK293H cell line (Invitrogen, Carlsbad, CA, USA) containing a beta-lactamase reporter gene under control of the control of an upstream activator sequence (UAS) stably integrated into HEK293H cells was used to screen Tox21 compound library.
Peroxisome proliferator-activated receptor gamma (Homo sapiens), sequence (P37231 whole entry, looked up): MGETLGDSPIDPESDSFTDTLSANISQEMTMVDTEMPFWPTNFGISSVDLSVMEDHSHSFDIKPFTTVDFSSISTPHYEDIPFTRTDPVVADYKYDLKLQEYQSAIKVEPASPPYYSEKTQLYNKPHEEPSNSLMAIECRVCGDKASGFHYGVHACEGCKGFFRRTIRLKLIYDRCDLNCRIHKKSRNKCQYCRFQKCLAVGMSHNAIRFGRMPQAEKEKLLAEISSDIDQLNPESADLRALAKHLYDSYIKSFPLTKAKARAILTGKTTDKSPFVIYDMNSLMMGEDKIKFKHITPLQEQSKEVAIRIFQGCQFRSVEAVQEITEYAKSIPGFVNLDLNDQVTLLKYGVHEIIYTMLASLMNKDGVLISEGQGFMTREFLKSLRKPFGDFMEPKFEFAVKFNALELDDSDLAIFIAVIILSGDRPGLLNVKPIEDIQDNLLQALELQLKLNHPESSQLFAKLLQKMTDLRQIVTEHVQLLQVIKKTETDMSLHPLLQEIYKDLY
Tox21 Assay Protocol Summary: PPARg-bla cells were dispensed at 3000 cells/6uL/well in 1536-well black wall/clear bottom plates using a Multidrop Combi (Thermo Fisher Scientific, Waltham, MA) dispenser. After the assay plates were incubated at 37C and 5% CO2 for 5 h, 23 nL of compounds dissolved in DMSO, positive controls or DMSO only was transferred to the assay plate by a Pintool station (Kalypsys, San Diego, CA). The assay plates were incubated at 37C for 17 h. After 1 uL of LiveBLAzerTM B/G FRET substrate was added using a Bioraptr Flying Reagent Dispenser (FRD) workstation (Beckman Coulter, Indianapolis, IN, USA), the plates were incubated at room temperature for 1 h, and fluorescence intensity was measured by an Envision plate reader (PerkinElmer, Shelton, CT).
In general terms: In qHTS, concentration-response curves come from the screen itself.
As to `CC(C)COC(=O)C(C)C`, the outcome was inactive.

As to `COC(C(=O)O)c1ccccc1` (stereo not given), the outcome was inactive.

Consider `CC1=CC(C)C(C=O)C(C)C1` (stereo not given), for which the result was inactive.

`CCOC(=O)Nc1ccc2c(c1)N(C(=O)CCN1CCOCC1)c1ccccc1S2`: the result was inactive.

With `CC(C)c1cccc(C(C)C)c1N`, the result was inactive.

Turning to `CCCCCN(CCCCC)C(=O)C(CCC(=O)O)NC(=O)c1ccc(Cl)c(Cl)c1` (stereo not given), the result was inactive.

On to `CC/C=C\CCCCO`, for which the outcome was inactive.

In the case of `CCC(=O)Nc1cccc(N)c1`, the outcome was inactive.

Take `Fc1ccccc1-c1ccccc1`: the outcome was inactive.

`COc1ccc(COC=O)cc1`: the outcome was inactive.

Consider `CC(=O)CCc1ccc(O)cc1`, for which the outcome was inactive.

Turning to `CCCCc1ccc(N)cc1`, the result was inactive.

Take `O=Cc1ccccc1[N+](=O)[O-]`: the result was inactive.

Turning to `CSc1ccc(C=O)cc1`, the result was inactive.

As for `NC(=O)c1ncn([C@@H]2O[C@H](CO)[C@@H](O)[C@H]2O)c1N`, the result was inactive.

As for `CCCCCCCCCCCCCCCCCCOCC(O)CO` (stereo not given), the result was inactive.

For the molecule `Cc1nccn1CC1CCc2c(c3ccccc3n2C)C1=O` (stereo not given), the outcome was inactive.

In the case of `Nc1nc2c(ncn2CCC(CO)CO)c(=O)[nH]1`, the result was inactive.

As to `NC(=O)CCCCC1CCSS1` (stereo not given), the result was inactive.

Consider `O=C(O)c1ccccc1S`, for which the result was inactive.

Turning to `NS(=O)(=O)c1cc2c(cc1C(F)(F)F)NC(Cc1ccccc1)NS2(=O)=O` (stereo not given), the result was inactive.

Turning to `CC(=O)O[C@H](CC(=O)[O-])C[N+](C)(C)C`, the outcome was inactive.

With `COc1cc(CCC(C)=O)ccc1O`, the result was inactive.

As to `CC(C)CCOC(=O)CC(C)C`, the outcome was inactive.

In the case of `CCCCCCCCCCCl`, the result was inactive.

Regarding `Nc1nc(F)nc2c1ncn2[C@@H]1O[C@H](CO)[C@@H](O)[C@@H]1O`, the result was inactive.

As for `CCn1cc(C(=O)O)c(=O)c2cc(F)c(N3CCN(C)CC3)cc21`, the outcome was inactive.

Regarding `Cc1cc(C)cc(OCC2CNC(=O)O2)c1` (stereo not given), the result was inactive.

As for `CCCCCCOC(=O)CC(CC(=O)OCCCCCC)(OC(=O)CCC)C(=O)OCCCCCC`, the result was inactive.

Take `OC1OC[C@@H](O)[C@H](O)[C@H]1O` (stereo not given in full): the result was inactive.

`CCCC(C)C(=O)O` (stereo not given): the result was inactive.

On to `OCc1ccccn1`, for which the result was inactive.

Regarding `CO[Si](OC)(OC)OC`, the outcome was inactive.

Regarding `COc1cc(C(=O)N2CCOCC2)cc(OC)c1OC`, the result was inactive.

Regarding `CC(C)(O)Cc1ccccc1`, the result was inactive.

Take `Cc1c(C)n(CCN(C)C)c2ccc(C(=O)OCCN(C)C)cc12`: the outcome was inactive.

For the molecule `C1=C\CC/C=C\CC/C=C\CC/1`, the result was inactive.

As to `CCCC(=O)O[C@]1(C(=O)CCl)[C@@H](C)C[C@H]2[C@@H]3CCC4=CC(=O)C=C[C@]4(C)[C@@]3(F)C(=O)C[C@@]21C`, the outcome was inactive.

Turning to `CCCC=O`, the result was inactive.

On to `CC/C=C\C#N`, for which the result was inactive.
